Data taken from PubChem BioAssay (NCATS).
Where “and” joins values, the source holds several entries; their conditions need not be identical. Identical values can stand only once. Inconclusive results are not listed. A call without a number means that no potency is given here. Calls of active or inactive are those of the source. Calls come from the whole dose curve; as a rule, active = well fitted cell-killing curve with a large enough effect; inconclusive = small, poorly fitted or top-dose-only effect; inactive = no such curve, though single readings can be large or run the other way.

assay: qHTS of pediatric cancer cell lines to identify multiple opportunities for drug repurposing: Primary screen for Rh30 cells (AID 1347107); conditions: Rh30 rhabdomyosarcoma viability, CellTiter-Glo luminescence, 48 h; series mostly up to 46 µM; note: nearly all actives have a fitted effect of over 75% in size
How it was run: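 Viability after 48 h compound treatment at 37C, 500-1,000 cells/well, read as ATP luminescence with CellTiter-Glo. Primary screens used 11-point (MIPE, 0.78 nM-46 µM) or 8-point (NPC, 0.59 nM-46 µM) final concentrations; follow-up screens used 11-point dilutions.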

| Compound | Potency |
| --- | --- |
| COC(=O)C1=C(C)NC(C)=C(C(=O)OC(C)C)C1c1cccc2nonc12 (centres undefined) | inactive |
| CC1(C)NC(=O)N(c2ccc([N+](=O)[O-])c(C(F)(F)F)c2)C1=O | inactive |
| Cc1ncc([N+](=O)[O-])n1CC(C)O (centres undefined) | inactive |
| NS(=O)(=O)c1cc(C(=O)O)c(NCc2ccco2)cc1Cl | inactive |
| COc1ccccc1N1CCN(CCN(C(=O)C2CCCCC2)c2ccccn2)CC1 | inactive |
| CNC[C@@H](O)[C@@H](O)[C@H](O)[C@H](O)CO | inactive |
| CCOC(=O)c1c(C)n(C)c2ccc(O)cc12 | inactive |
| CC1Cc2ccccc2N1NC(=O)c1ccc(Cl)c(S(N)(=O)=O)c1 (centres undefined) | inactive |
| O=C(OC1C[C@H]2CC[C@@H](C1)[N+]21CCCC1)C(O)(c1ccccc1)c1ccccc1 (some centres undefined) | inactive |
| NNc1nncc2ccccc12 | inactive |
| Nc1ncn([C@H]2C[C@H](O)[C@@H](CO)O2)c(=O)n1 | inactive |
| COc1c2occc2cc2ccc(=O)oc12 | inactive |
| CC1(C)C(=O)N(CCN2CCC(C(=O)c3ccc(F)cc3)CC2)c2ccccc21 | inactive |
| CCCCCCCCCCCCCCCCCCCCCCO | inactive |
| N=C(N)c1ccc2cc(OC(=O)c3ccc(N=C(N)N)cc3)ccc2c1 | inactive |
| CCN(CCO)CCCC(C)Nc1ccnc2cc(Cl)ccc12 (centres undefined) | inactive |
| NC(=O)Cc1cccc(C(=O)c2ccccc2)c1N | inactive |
| O=C(O)c1cn(-c2ccc(F)cc2)c2cc(N3CCNCC3)c(F)cc2c1=O | inactive |
| CN1C(C(=O)Nc2ccccn2)=C(O)c2sccc2S1(=O)=O | inactive |
| COc1cc(OC)c(C(=O)CCCN2CCCC2)c(OC)c1 | inactive |
| CC1=C(C(=O)O)N2C(=O)[C@@H](NC(=O)[C@H](N)C3=CCC=CC3)[C@H]2SC1 | inactive |
| Nc1cc(C(Cl)=C(Cl)Cl)c(S(N)(=O)=O)cc1S(N)(=O)=O | inactive |
| Nc1ccc(S(N)(=O)=O)cc1 | inactive |

assay: qHTS of pediatric cancer cell lines to identify multiple opportunities for drug repurposing: Primary screen for Rh41 cells (AID 1347108); conditions: Rh41 rhabdomyosarcoma viability, CellTiter-Glo luminescence, 48 h; series mostly up to 46 µM; note: nearly all actives have a fitted effect of over 70% in size; note: potency is the fitted concentration of half-maximal effect
How it was run: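 Luminescence from CellTiter-Glo served as readout of metabolically active cells after 48 h compound exposure. Titrations: MIPE 11-point, from 0.78 nM; NPC 8-point, from 0.59 nM (final). Concentration-response curves came straight from the primary screen.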

| Compound | Potency |
| --- | --- |
| COC(=O)C1=C(C)NC(C)=C(C(=O)OC(C)C)C1c1cccc2nonc12 (centres undefined) | inactive |
| CC1(C)NC(=O)N(c2ccc([N+](=O)[O-])c(C(F)(F)F)c2)C1=O | inactive |
| CC(C)(S)[C@@H](N)C(=O)O | inactive |
| Cc1ncc([N+](=O)[O-])n1CC(C)O (centres undefined) | inactive |
| COc1cc2c(cc1OC)C1CC(=O)C(CC(C)C)CN1CC2 (centres undefined) | inactive |
| NS(=O)(=O)c1cc(C(=O)O)c(NCc2ccco2)cc1Cl | inactive |
| COc1ccccc1N1CCN(CCN(C(=O)C2CCCCC2)c2ccccn2)CC1 | inactive |
| Cc1cc(=O)oc2cc(O)ccc12 | inactive |
| CNC[C@@H](O)[C@@H](O)[C@H](O)[C@H](O)CO | inactive |
| c1cnc2cc3c(cc2n1)C1CNCC3C1 | inactive |
| CCOC(=O)c1c(C)n(C)c2ccc(O)cc12 | inactive |
| CCOc1cc(CC(=O)N[C@@H](CC(C)C)c2ccccc2N2CCCCC2)ccc1C(=O)O | inactive |
| CC1Cc2ccccc2N1NC(=O)c1ccc(Cl)c(S(N)(=O)=O)c1 (centres undefined) | inactive |
| O=C(OC1C[C@H]2CC[C@@H](C1)[N+]21CCCC1)C(O)(c1ccccc1)c1ccccc1 (some centres undefined) | inactive |
| NNc1nncc2ccccc12 | inactive |
| Oc1ccc(OCc2ccccc2)cc1 | inactive |

| Compound | Potency |
| --- | --- |
| COc1ccc2cc([C@H](C)C(=O)O)ccc2c1 | inactive |
| Nc1ncn([C@H]2C[C@H](O)[C@@H](CO)O2)c(=O)n1 | inactive |
| COc1c2occc2cc2ccc(=O)oc12 | inactive |
| C[Se]CCC(N)C(=O)O (centres undefined) | inactive |
| CC1(C)C(=O)N(CCN2CCC(C(=O)c3ccc(F)cc3)CC2)c2ccccc21 | inactive |
| CCCCCCCCCCCCCCCCCCCCCCO | inactive |
| Cc1nc2n(c(=O)c1CCN1CCC(c3noc4cc(F)ccc34)CC1)CCCC2 | inactive |
| N=C(N)c1ccc2cc(OC(=O)c3ccc(N=C(N)N)cc3)ccc2c1 | inactive |
| CCN(CCO)CCCC(C)Nc1ccnc2cc(Cl)ccc12 (centres undefined) | inactive |
| CCN(CC)C(=S)SSC(=S)N(CC)CC | 13.2 nM (active) and 70 nM (active) |
| NC(=O)Cc1cccc(C(=O)c2ccccc2)c1N | inactive |
| Cc1ccc(NC(=O)c2ccc(CN3CCN(C)CC3)cc2)cc1Nc1nccc(-c2cccnc2)n1 | inactive |
| O=C(O)c1cn(-c2ccc(F)cc2)c2cc(N3CCNCC3)c(F)cc2c1=O | inactive |
| CN1C(C(=O)Nc2ccccn2)=C(O)c2sccc2S1(=O)=O | inactive |
| Cc1cc2c(s1)Nc1ccccc1N=C2N1CCN(C)CC1 | inactive |
